Compounds without any hit were thinned out: in the full panel of roughly 83,000, 20% have a hit.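 Cell lines were cultured in 96-well plates, exposed to a single compound concentration, and assessed for percent growth 48 hours later.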 Unmarked numbers belong to inactive results. Active and inactive are the calls of the source. Rule for the calls: active = growth percent below 10; inactive = the rest.
System: MDA-MB-468 breast
Experiment: NCI-60 one-dose screen, 48 h (100 = growth as untreated, 0 = no growth, -100 = all killed)
Settings: 10 µM unless noted

Compound | growth
CC(C)(Sc1cc(C(C)(C)C)c(OC(=O)CCCC(=O)O)c(C(C)(C)C)c1)Sc1cc(C(C)(C)C)c(OC(=O)CCCC(=O)O)c(C(C)(C)C)c1 | 54.1%
NNc1ccc(Cl)cc1Cl | 91.5%
CCN1CCN(CCNc2nccc(-c3c(-c4cccc(OC)c4)nc4occn34)n2)S1(=O)=O | 100%
CC1(C)CC[C@]23CC[C@]4(C)[C@H](CC[C@@H]5[C@@]6(C)C/C(=C/c7ccncc7)C(=O)C(C)(C)[C@@H]6CC[C@]54C)[C@H]2[C@H]1OC3=O | 58.8% [100 µM]
CCOC(=O)c1c(C)nc2c(c1N)/C(=C/c1ccc[nH]1)C(=O)N2Cc1ccc(C(F)(F)F)cc1 | 58.7%
CC(C)(C)n1cc(-c2ccnc(NCCCNS(=O)(=O)c3ccc(Br)cc3)c2)c(-c2cccc(O)c2)n1 | 3.51% (active)
Cc1cccc2c3c(sc12)C(c1ccc(Cl)cc1)c1c(nc(CC(=O)Nc2ccccc2)[nH]c1=O)O3 (configuration not stated) | 9.75% (active)
C=CC(=O)N1CCC[C@H](n2c(=O)n(-c3ccc(Oc4ccccc4)cc3)c3c(N)ncnc32)C1 | 0.223% (active)
O=c1ccn(C2CC(O)C(O)C(CO)O2)c(=O)[nH]1 (configuration not stated) | 149%
CO[C@H]1NC(=O)N(S(=O)(=O)c2ccc(Cl)cc2)[C@@H]1OC | 110%
COc1ccc2[nH]c(=O)c3c4ccccc4cn3c2c1 | 38%
COc1cc2c(cc1NC(=O)C(Cl)Cl)-c1ccc(NC(=O)C(Cl)Cl)cc1C2 | -58.3% (active)
COc1ccc2cc(C(C)C(=O)Nc3ccc(S(=O)(=O)Nc4cc(C)on4)cc3)ccc2c1 (configuration not stated) | 114%
Cc1ccc2c(c1)C(=O)CCS2 | 111%
CCOC(=O)c1c(Nc2ccccc2)nn2c(N)c(C#N)c(-c3ccc(OC)cc3)nc12 | 73.1%
CCN1C(=O)N(CC)C2C1NN=c1s/c(=C\c3ccccc3F)c(=O)n12 (configuration not stated) | 10.9%
COc1ccc(C(C)=O)cc1S(N)(=O)=O | 99.4%
Oc1ccc(Nc2nccc(-c3ccc4ccccc4c3)n2)cc1 | 20.7%
O=c1oc2ccc(I)cc2c(=O)n1-c1ccc(Cl)cc1F | 0.339% (active)

Compound | growth
N[C@@H]1CCCN(c2c(/C=C3\SC(=O)NC3=O)cccc2-c2ccccc2)C1 | 55.8%
COC(=O)[C@@H](Cc1c[nH]c2ccccc12)NC(=O)CCCCOc1cc(O)c2c(=O)cc(-c3ccccc3)oc2c1 | 71.3%
O/N=C/c1ccc(O)cc1O | 121%
O=C(C(Br)C(Br)c1ccccc1)C(Br)C(Br)c1ccccc1 (configuration not stated) | -44.4% (active)
COc1cnc2c(c1)C(=O)c1c-2n(CCCCl)c(=O)c2ccncc12 | 34.1%
CCC1=C[C@@H]2CN(C1)Cc1c([nH]c3ccccc13)[C@@](C(=O)OC)(c1cc3c(cc1OC)N(C=O)[C@H]1[C@@](O)(C(=O)OC)[C@H](OC(C)=O)[C@]4(CC)[C@@H]5C[C@@H]5CN5CC[C@]31[C@@H]54)C2 | 25.2%
CCc1nc(N)nc(N)c1C#CC(C)c1ccc(-c2ccncc2)cc1Cl (configuration not stated) | 5.88% (active)
Cc1cc(N/N=C/c2nc(-c3ccc(Br)cc3)oc2C)c2cc(Br)ccc2n1 | -5.21% (active)
COC(=O)c1ccc(NC(N)=NCC(C)(C)COc2ccc(C(F)(F)F)cc2)nc1 | 17.1%
COC(=O)[C@]1(C)CCC[C@]2(C)[C@H]3C[C@@H]4[C@H]5[C@@H]6CC/C(=N\OCC/C(N)=N/O)[C@H]5[C@@]3(CC[C@H]21)CC4(C(C)C)O6 | 64.1%
CCCCNC(=O)c1cc([N+](=O)[O-])cc(C2CCCCC2)c1O | -1.64% (active)
CCCCCSc1ccc2nc(NC(=O)OCC)sc2c1 | -10.5% (active)
CNC(=O)c1cc(Oc2ccc3nc(NC(=O)c4cc(N5CCOCC5)cc(C(F)(F)F)c4)sc3c2)ccn1 | 63.7%
c1ccc(-c2nnn(-c3ccccc3)n2)cc1 | 111%
NC(=O)c1c(NC(=O)c2ccc(C3CCCCC3)cc2)sc2c1CCC(=O)C2 | -10.3% (active)
NC(=O)c1cc(Br)cc(Br)c1NS(=O)(=O)c1ccccc1 | 106%
C[n+]1c2ccccc2nc2ccccc21 | 9.7% (active)
COc1cc([C@@H](CCO)C[C@H](C)c2ccc3ccccc3c2)cc(OC)c1OC | 17.2%

Reference: PubChem BioAssay (NCI)
